High-throughput results: PubChem BioAssay, National Center for Advancing Translational Sciences (NCATS)
Compounds with a hit are over-represented: about 22% of the library has one in this group of screens.
Pf growth 48h – inhibits P. falciparum growth in the first generation, 48 h. Potency, µM (highest dose often 28.7 µM), usual class: inhibitors. hit rate 5.9% among 310,000. P. falciparum luciferase growth in erythrocytes, 48 h
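First compound was added to culture medium, then infected red cells at 0.1% parasitemia and 2% hematocrit (final). After incubation at 37 C under 5% CO2, luciferase detection reagent was dispensed and light output recorded.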
Shiga toxin inh – blocks Shiga toxin action in Vero cells. inhibition, % at 38.7 µM. hit rate 9.2% among 290,000. Vero cells, Shiga toxin protein synthesis inhibition reporter. AID 2315; in the data active means inhibition mostly above about 28%, no sharp cut-off; inactive means mostly below about 43%
Pf growth 96h – inhibits malaria parasite growth, 96 h | P. falciparum luciferase reporter growth, 96 h | Potency, µM (highest dose often 28.7 µM), usual class: inhibitors | hit rate 6.9% among 320,000 | AID 504834
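Delayed-death screen, second-generation endpoint: infected erythrocytes, 2% hematocrit, 0.05% parasitemia final; 96 hours at 37 C, 5% CO2; luciferase detection reagent; luminescence decrease equals reduced growth.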
LmPK inhibitor – LmPK (Leishmania mexicana) enzyme inhibition. Q27686. purified LmPK, Kinase-Glo ATP luminescence, 1 h. Potency, µM (highest dose often 57.5 µM), most hits filed as inhibitors. hit rate 0.37% among 290,000
Target sequence (Q27686 whole entry, looked up): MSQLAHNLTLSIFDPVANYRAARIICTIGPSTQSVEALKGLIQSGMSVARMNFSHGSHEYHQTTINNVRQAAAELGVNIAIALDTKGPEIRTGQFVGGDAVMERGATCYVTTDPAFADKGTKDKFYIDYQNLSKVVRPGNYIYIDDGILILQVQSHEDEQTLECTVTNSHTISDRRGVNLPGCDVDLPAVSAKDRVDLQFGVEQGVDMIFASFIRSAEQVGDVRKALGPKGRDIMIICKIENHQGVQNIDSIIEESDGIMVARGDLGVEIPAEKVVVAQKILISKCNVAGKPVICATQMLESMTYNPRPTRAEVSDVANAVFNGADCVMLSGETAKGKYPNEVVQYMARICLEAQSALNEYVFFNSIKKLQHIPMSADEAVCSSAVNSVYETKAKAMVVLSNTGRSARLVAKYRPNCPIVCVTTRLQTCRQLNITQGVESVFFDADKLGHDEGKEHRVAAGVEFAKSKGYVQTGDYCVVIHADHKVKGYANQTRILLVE
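ATP generated from ADP (0.1 mM) and PEP (0.5 mM) by 0.1 nM LmPK over 1 h at room temperature (pH 7.2 imidazole buffer) was detected by coupled luciferase luminescence. Values were normalized to uninhibited and no-enzyme wells.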
CHX counter – counter-screen for Shiga toxin inhibitors: cycloheximide protein synthesis inhibition; AID 2314; hit rate 12% among 300,000; max response, %; cell reporter, cycloheximide protein synthesis inhibition counterscreen; in the data active means max response mostly above about 13%, no sharp cut-off; inactive means mostly below about 14%; further: read at 38.3 µM for the half of the compounds with a filed dose
Large screens that a line does not name were inactive; ! = repeats disagree. Unless noted, the call rests on the fitted dose curve; in most records, active means well fitted inhibition curve with a large enough effect; inconclusive means small, poorly fitted or top-dose-only effect, or another doubt; inactive means no such curve, though single readings can be large or run the other way.

S=C1SCN(Cc2ccccc2)CN1Cc1ccccc1	Pf growth 48h inconclusive
CSc1ncccc1C(=O)Nc1nc2ccc(Oc3ccccc3)cc2s1	Shiga toxin inh 55.6, CHX counter 15.1
O=C(NC(=S)Nc1ccc(O)cc1)c1ccccc1Cl	CHX counter 34.4
Cc1cc(C(=O)N/N=C/c2ccc(N(C)C)cc2)c2ccccc2n1	none
CCCCN(CC)c1nc(-c2ccncc2)nc2ccccc12	Pf growth 48h 2.94µM (no result: Pf growth 96h)
CCCOC1CCCN(C(=O)CCc2nnc(CCCCc3ccccc3)o2)C1 (configuration not stated)	Pf growth 48h inconclusive, Shiga toxin inh 41, Pf growth 96h inconclusive, CHX counter 34
Cc1cnc(C(=O)N2CCN(c3ccc(C(F)(F)F)cn3)CC2)cn1	none
c1ccc(CC2=NCCN2)cc1	Pf growth 96h inconclusive
COc1cc(S(=O)(=O)N2CCCCC2)ccc1NC(=O)c1ccccc1Cl	Pf growth 48h 9.28µM
Cc1nnsc1SCCNC(=O)c1ccc(F)cc1	none
CC(NC(=O)C12CC3CC(CC(C3)C1)C2)c1ccc2c(c1)OCCO2 (configuration not stated)	Pf growth 96h inconclusive (no result: Pf growth 48h)
CCCCN(CC)CCCNC(=O)c1cc2cc3ccc(OC)cc3nc2o1	Pf growth 48h inconclusive, Pf growth 96h 3.7µM
O=C1/C(=C/c2cccc([N+](=O)[O-])c2)CCc2ccccc21	Shiga toxin inh 57, Pf growth 96h inconclusive, CHX counter 59
Cc1cc(C)c(-c2csc(NC(=O)/C=C/c3cccs3)n2)c(C)c1	Pf growth 96h 12µM
Cc1ccsc1/C=C1\CCC(C2CCCC2)C1=O (configuration not stated)	Shiga toxin inh 106, CHX counter 44
Cc1nn(C)cc1S(=O)(=O)Nc1ncccn1	Pf growth 96h inconclusive
CC(C)N(Cc1nnc(-c2ccc(Cl)cc2)o1)C(=O)c1cc2ccccc2o1	Pf growth 96h inconclusive (no result: Shiga toxin inh, LmPK inhibitor, CHX counter)
CC(=O)Nc1sc(N/N=C/c2ccc(C)cc2)nc1-c1ccc(C)cc1	Pf growth 48h inconclusive, Shiga toxin inh 71, Pf growth 96h inconclusive, CHX counter 52
O=C(/C=C/Nc1ccccc1C(=O)O)c1cccs1	Shiga toxin inh 75, LmPK inhibitor inconclusive, CHX counter 33
Cc1ccccc1-n1ncc(C(C)NS(=O)(=O)c2sccc2C)c1C (configuration not stated)	Pf growth 48h inconclusive, Pf growth 96h inconclusive
O=C(/C=C\Nc1cccc(F)c1)c1ccc2c(c1)OCO2	LmPK inhibitor 12.6µM, CHX counter 28.0
COc1ccccc1CNC(=O)CN1CCN(S(=O)(=O)c2cccs2)CC1	Pf growth 48h inconclusive, Pf growth 96h inconclusive
O=C(CCS(=O)(=O)Cc1ccc(Cl)cc1)NCCc1ccccc1	CHX counter 19
CC(=O)c1sc(NC(=O)c2ccccc2)nc1-c1ccccc1	Shiga toxin inh 96, CHX counter 57
CC(C)c1ccc(N(CC(=O)N2CCN(Cc3ccccc3)CC2)S(C)(=O)=O)cc1	none
COC(=O)c1ccccc1-c1c2ccc(=N)cc-2oc2cc(N)ccc12	Pf growth 48h 1.3µM, Pf growth 96h 0.33µM (no result: Shiga toxin inh, LmPK inhibitor, CHX counter)
COc1ccc(-c2cc(-c3ccccc3)nc(SC(C)C(=O)O)c2C#N)cc1 (configuration not stated)	Pf growth 96h inconclusive
N#C/C(=C\c1ccc(O)cc1)C(=O)N1CCCC1	none
CN(Cc1c(O)ccc2c1oc(=O)c1ccccc12)C1CCCCC1	Pf growth 48h 5.2µM, Pf growth 96h inconclusive
Cc1ccc2c(Cl)c(C(=O)Nc3cc(C)on3)sc2c1	Shiga toxin inh 78, CHX counter 31 (no result: Pf growth 48h)
CCCS(=O)(=O)NCc1cn2c(C)csc2n1	Shiga toxin inh 49.4, CHX counter 32.2
Cc1c(CC(=O)N[C@H](C(=O)O)C(C)C)c(=O)oc2cc3c(cc12)CCC(C)(C)O3	Shiga toxin inh 97.9, CHX counter 66.5
O=C(NCc1cccnc1)Nc1ccccc1C(F)(F)F	Pf growth 96h inconclusive
O=C(Cc1ccc(Cl)c(Cl)c1)Nc1ccc2[nH]c(=O)[nH]c2c1	none
COc1ccccc1-c1noc(CCC(=O)NC2CCCC2)n1	Pf growth 96h 2.6µM
CSc1ccccc1NC(=O)c1cccc(S(=O)(=O)N2CCN(C)CC2)c1	Shiga toxin inh 32, Pf growth 96h inconclusive, CHX counter 37
CCN(CC)S(=O)(=O)c1ccc(N2CCOCC2)c(NS(=O)(=O)c2ccc(OC)cc2)c1	Pf growth 96h inconclusive
COc1ccccc1OCC(=O)NCC1CCCN(Cc2cnn(C)c2C)C1 (configuration not stated)	none
COc1ccc(CCNC(=O)C2CCCN(c3nn4c(=O)cc(C)nc4s3)C2)cc1OC (configuration not stated)	Pf growth 48h inconclusive, Pf growth 96h inconclusive
O=C(COc1ccccc1)NCCSCc1ccccc1Cl	Shiga toxin inh 47.9, CHX counter 41.7
Cc1csc2nc(CSc3nc4ccccc4o3)c(Br)n12	Shiga toxin inh 78.1, CHX counter 51.7 (no result: Pf growth 96h)
CC(C)c1ccc(NC(=O)Cc2cn(C)c3ccccc23)cc1	Pf growth 96h inconclusive, CHX counter 14
O=S(=O)(NCc1ccc(F)cc1)c1ccc(-n2cnnn2)cc1	none
CCC12CN(C(=O)c3ccc(C)cc3)CC(CC)(CN(C(=O)c3ccc(C)cc3)C1)C2=O	Pf growth 48h inconclusive
COc1ccc(S(=O)(=O)NCCCn2ccnc2)cc1C(C)(C)C	Pf growth 48h inconclusive, Pf growth 96h inconclusive (no result: Shiga toxin inh)
C=CCn1c(O)c(C(C)=NCCN2CCCCC2)c(=O)[nH]c1=O	none (no result: Pf growth 48h)
O=C(CSc1nnc2c(n1)[nH]c1ccccc12)Nc1ccc2c(c1)OCO2	none (no result: Pf growth 96h)
Cc1ccc(Nc2nc(-c3ccc(F)cc3)cs2)nc1	Shiga toxin inh 76.9, CHX counter 53.0
O=C1NC(c2cc(Cl)cc([N+](=O)[O-])c2O)Nc2ccccc21 (configuration not stated)	none
Cc1cccc(C(=O)C2CCN(S(=O)(=O)c3cccc(C(=O)O)c3)CC2)c1	none
O=C(NCc1ccccc1)c1ncn[nH]1	none
CCOc1ccc(OCCC(=O)OCC(=O)N2CCN(S(=O)(=O)c3ccc(Cl)cc3)CC2)cc1	Shiga toxin inh 53.7, CHX counter 34.7
CCOC(=O)C1=C(C)NC(=O)CC1c1cc2c(cc1Br)OCO2 (configuration not stated)	none
Cc1cccc(NC(=O)Nc2ccc(C)cc2Br)c1	Shiga toxin inh 61, CHX counter 32
COc1ccc(NC(C)=O)cc1CNC(=O)CN1CCOCC1	none
